# Source: PubChem BioAssay
# This is a sample that favours compounds with a hit; in the whole collection about 19% have one here.
# HT1080-NT tox: kills 2HG-producing HT-1080-NT fibrosarcoma cells. hit rate 1.6% among 360,000. Potency, µM (highest dose often 46.1 µM), for inactives: at the top dose activity, negative = less viability, most hits filed as cytotoxic. HT-1080-NT fibrosarcoma viability, CellTiter-Glo ATP luminescence, 48 h;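 note: NT is the 2HG producing partner of a matched IDH1 knockdown line; potency is the fitted concentration of half-maximal effect; 0% = DMSO-treated cells and -100% = media-only wells without cells; nearly all actives have a fitted effect of over 55% in size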
#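 Luminescent CellTiter-Glo readout after 48 hours of compound exposure at 37 degrees C defined viability of HT-1080-NT cells. Activity was normalized to DMSO wells and cell-free media wells; concentration-response curves were fitted and assigned curve classes.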
# TDP1 cell CPT: DT40-hTDP1 cell growth loss with CPT. chicken DT40 Tdp1-/-;hTDP1 cells + 20 nM CPT, ATP luminescence, 48 h. Potency, µM (top dose mostly 46.2 µM), without a hit: at the top dose activity change, negative = growth inhibition, actives largely listed as inhibitors. hit rate 12% among 420,000. AID 686979; note: potency is the fitted concentration of half-maximal effect; nearly all actives have a fitted effect of over 55% in size
#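 Chicken DT40 Tdp1-/- cells complemented with human TDP1, 400 cells/well, exposed to compounds plus 20 nM camptothecin for at least 48 h at 37 C; viability read as ATP content by CellTiter-Glo luminescence.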
# IL1B secr inh: inflammasome signaling inhibition, IL-1 beta readout | THP-1 LPS/ATP IL-1B secretion, AlphaLISA, 16 h; active compounds read low | activity change, % at 57.5 µM | hit rate 4.7% among 360,000 | AID 743279; in the data active = activity change below about -50%; inconclusive = mostly about -30% to -49%
#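 THP-1 cells pretreated 1 hr with compounds (up to 57.5 uM final), then stimulated with LPS (250 ng/mL final) plus ATP (1.25 mM final); secreted IL-1B measured by AlphaLISA after 16 hr, decreased signal indicating inhibition.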
# HT1080 IDH1KD tx: HT-1080 IDH1 knockdown cell toxicity (counter line); hit rate 2% among 360,000; HT-1080 IDH1 knockdown viability, ATP luminescence, 48 h; Potency, µM (titrated, usually from 46.1 µM), inactives show at the top dose activity, negative = toxicity, actives largely listed as cytotoxic;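 note: potency is the fitted concentration of half-maximal effect; 0% = DMSO wells and -100% = cell-free medium wells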
#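 Cytotoxicity counter-line: IDH1KD HT-1080, 48 h, CellTiter-Glo. Curves classed by r2, magnitude and activity.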
# DT40 TDP1 no CPT: qHTS for Inhibitors of human tyrosyl-DNA phosphodiesterase 1 (TDP1): qHTS in cells in absence of CPT; DT40 Tdp1-/- hTDP1 cells, no CPT, ATP luminescence, 48 h; Potency, µM (doses to about 46.2 µM), inactives show top-dose activity change, negative = growth inhibition, actives largely listed as inhibitors; hit rate 15% among 420,000; AID 686978, 2013; note: potency is the fitted concentration of half-maximal effect; nearly all actives have a fitted effect of over 55% in size
#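 Growth kinetics read by CellTiter-Glo luminescence after ≥48 hr at 37 °C. Cells: DT40 Tdp1-/- stably carrying human TDP1, 400 per well, compound exposure in the absence of CPT (DMSO vehicle).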
# * hit, by the source's call; ? = inconclusive; . = not tested or not shown; [ ] = another dose, or the depositor's remark. Unless noted, calls come from the whole dose curve; as a rule, active = well fitted curve in the direction sought with a large enough effect; inconclusive = small, poorly fitted or top-dose-only effect, or another doubt; inactive = no such curve, though single readings can be large; an effect the other way counts as inactive or inconclusive. Unless noted, % is set by controls: 0 for no effect and ±100 for the full control effect.
SMILES,HT1080-NT tox,TDP1 cell CPT,IL1B secr inh,HT1080 IDH1KD tx,DT40 TDP1 no CPT
Cc1ccc(SCC(=O)N(Cc2nc(-c3ccccc3)no2)C(C)C)cc1,-0.8%,18.4µM*,?,-0.8%,?
COc1ccc(C(CNC(=O)Cc2ccc(-c3ccccc3)cc2)N(C)C)cc1 (configuration not stated),18.4µM*,20.6µM*,-28.1,20.6µM*,18.4µM*
CCC[C@H]1NC(=O)[C@H](C)N(C)C(=O)C(C)(C)C(=O)C(C)NC(=O)[C@H](Cc2ccc(OC)cc2)N(C)C(=O)[C@H](C(C)C)N(C)C(=O)CNC(=O)[C@H](CC(C)C)N(C)C(=O)CNC(=O)[C@H]([C@@H](C)CC)OC(=O)[C@H]1C (some centres not stated),0.82µM*,0.0326µM*,-28.7,1.03µM*,0.0206µM*
COc1ccc(/C=C2/CSC/C(=C/c3ccc(OC)c(OC)c3)C2=O)cc1OC,5.8µM*,4.11µM*,-116.8*,5.8µM*,2.91µM*
COc1ccccc1CNC(=O)c1c(-c2ccccc2)nn(-c2ccccc2)c1C,-6.0%,?,?,4.7%,14.6µM*
O=C(C[n+]1cc(-c2ccccc2)n2c1CCC2)c1cccs1,-1.3%,1.7%,18.4,-17.5%,3.8%
Cc1noc(C)c1CSc1nc2ccccc2[nH]1,17.4%,-7.3%,-1.7,3.2%,-3.6%
CC(NC(=O)C1CCN(C(=O)Nc2ccccc2)CC1)c1ccccc1 (configuration not stated),-5.0%,-2.7%,-2.6,-0.4%,-3.1%
CC1=C/C(=N\OS(=O)(=O)c2ccccc2)C(C(C)C)=CC1=O,?,1.64µM*,-95.4*,?,2.31µM*
Cc1ccc(-n2nc3c(=O)n(CCCC(=O)NCCc4ccccc4Cl)nc(C)c3c2C)cc1,.,8.2µM*,.,.,14.6µM*
COc1ccccc1NC(=O)COc1ccc(-c2nn(C)c(=O)c3ccccc23)cc1,-28.3%,13µM*,-8.3,-26.0%,7.31µM*
CC(C)(C)OC(=O)NCCCCCc1cn([C@@H](CO)C(=O)NCCCCCCCCCCC(=O)N2CCN(C(=O)OC(C)(C)C)CC2)nn1,16.4µM*,2.59µM*,0.0,16.4µM*,2.31µM*
CO/N=C/NC(=O)c1ccc([N+](=O)[O-])c(CS(=O)(=O)c2ccc(Cl)cc2)c1,13.6%,7.31µM*,0.0,19.3%,10.3µM*
COCCn1c(-c2ccc(F)cc2)nc2cccnc21,19.8%,7.4%,4.4,12.9%,18.6%
Cc1nc2c(-c3ccc(F)cc3)c(C)nn2c(C)c1CCC(=O)N1CCN(c2ccccc2)CC1,-1.2%,18.4µM*,-14.2,-5.3%,?
CCCCCn1c(CN2CCN(Cc3ccccc3)CC2)nc2c1c(=O)n(C)c(=O)n2C,3.7%,14.6µM*,0.4,2.2%,14.6µM*
Cc1cccc(-c2nc(SCCCOc3cc(C)c(Cl)c(C)c3)n3[nH]c(=O)cc3n2)c1,.,-12.1%,.,.,-14.8%
Cc1nccc(-c2cccc(N/N=C(\C#N)C(=O)c3ccccc3)c2)n1,?,20.6µM*,4.3,?,10.3µM*
Cc1ccc(C)c(N2CCN(C(=O)c3cnn(C(C)(C)C)c3C3CCN(C(=O)OC(C)(C)C)CC3)CC2)c1,.,18.4µM*,.,.,?
COc1cccc2c1OCC(C(=O)Nc1nccs1)=C2,0.2%,3.1%,-1.6,2.7%,?
COc1ccc(Br)cc1C1NC(c2ccc3c(c2)OCO3)=CC(c2ccccc2O)N1 (configuration not stated),.,?,.,.,10µM*
CNc1nc2c(N)ncnc2n1[C@H]1O[C@@H](CO)[C@H](O)[C@@H]1O,-10.3%,?,-13.4,-15.3%,?
CCOCCCNS(=O)(=O)c1ccc(NC(=O)c2ccccc2)cc1,?,?,-20.2,-6.1%,?
Cc1c2c(nc3nnnn13)CCCC2,7.8%,0.1%,14.6,7.4%,-2.0%
CCCN1CCN(C(=O)Nc2cccc(C(F)(F)F)c2)CC1,-0.5%,-23.6%,-9.1,6.5%,-13.8%
SMILES,HT1080-NT tox,TDP1 cell CPT,IL1B secr inh,HT1080 IDH1KD tx,DT40 TDP1 no CPT
S=C(NCc1ccncc1)Nc1cc(Cl)cc(Cl)c1,-19.5%,?,-54.2*,?,-16.7%
COC(=O)c1c(NC(=O)CN2CCCC(C)C2)c2c(C)cccc2n1C (configuration not stated),-12.2%,?,-11.2,-3.5%,6.51µM*
CCc1ccccc1-n1cnc2cc(C(=O)NC3CCCCCC3)ccc21,.,?,.,.,23.1µM*
Cc1cccc(-c2c3c(=O)n(C)c(=O)n(C)c3cn2C2CCCCC2)c1,-12.4%,?,-0.9,-1.1%,16.4µM*
Nc1nc(SCc2ccccc2)c2ncn(C3CCCCC3)c2n1,?,?,-78.5*,-11.9%,29.1µM*
COc1ccc(-n2nc(C(=O)NCC(=O)N3CC(C)CC(C)C3)c3ccccc3c2=O)cc1 (configuration not stated),-0.2%,-23.2%,-6.9,-16.9%,?
CCc1nc2ccccc2c(C(=O)OCC(=O)Nc2ccc(NC(C)=O)cc2)c1C,0.1%,13µM*,-8.4,-16.5%,20.6µM*
O=C(COC(=O)C1CC2CCCC(C1)C2=O)Nc1ccc(Cl)cn1 (configuration not stated),16.3%,-0.6%,22.6,6.1%,16.0%
CCc1nnc(NC(=O)C2CCCN2S(=O)(=O)c2ccc(F)cc2)s1 (configuration not stated),5.0%,0.0%,35.2,3.1%,-28.6%
O=C(OCc1ccccc1)/C(=C/c1ccccc1Cl)NC(=O)c1ccco1,-0.7%,14.1%,13.4,0.2%,-4.9%
CS(=O)(=O)N1CCc2cc(C(=O)Nc3ccc(S(N)(=O)=O)cc3)ccc21,.,-13.8%,.,.,-18.1%
COc1cccc(S(=O)(=O)Nc2ccc3c(c2)[C@@H]2C[C@@H](CC(=O)NCc4ccc(Cl)cc4)O[C@@H](CO)[C@@H]2O3)c1,8.2µM*,18.4µM*,43.5,6.51µM*,16.4µM*
O=C(O)CS(=O)(=O)c1ccc(C(F)(F)F)cn1,-0.5%,4.3%,8.1,-0.4%,1.3%
CN(C)/C=N/C1=C(C#N)C(c2cccs2)c2ccc3ccccc3c2O1 (configuration not stated),7.31µM*,4.11µM*,85.5,7.31µM*,4.11µM*
COc1ccccc1CNC(=O)c1sc2nc3n(c(=O)c2c1C)CCC3,.,-18.7%,.,.,-26.4%
